Results from PubChem BioAssay (NCI).
Compounds without any hit were thinned out: in the full panel of roughly 83,000, 20% have a hit.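 96-well plates, one dose, 48 hours. Percent growth reported; active if below 10.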 A number with no mark means an inactive call. Activity calls are given as the source filed them.

Legend:
Assay in all cases: NCI-60 one-dose screen, 48 h (100 = growth as untreated, 0 = no growth, -100 = all killed)
Conditions in all cases: 10 µM unless noted
[1] = system: DU-145 prostate
[2] = system: K-562 leukemia
[3] = system: MALME-3M melanoma
[4] = system: MDA-MB-231 breast
[5] = system: RXF 393 renal
[6] = system: SF-268 CNS
[7] = system: SF-295 CNS
[8] = system: SF-539 CNS
[9] = system: UACC-257 melanoma
[10] = system: M14 melanoma
[11] = system: HCT-15 colon
[12] = system: HT29 colon
[13] = system: SNB-75 CNS
[14] = system: SNB-19 CNS
[15] = system: U251 CNS
[16] = system: PC-3 prostate
[17] = system: SK-MEL-5 melanoma
[18] = system: UACC-62 melanoma
[19] = system: LOX IMVI melanoma
[20] = system: SK-MEL-28 melanoma

Compound | growth [1] | growth [2] | growth [3] | growth [4] | growth [5] | growth [6] | growth [7] | growth [8] | growth [9] | growth [10] | growth [11] | growth [12] | growth [13] | growth [14] | growth [15] | growth [16] | growth [17] | growth [18] | growth [19] | growth [20]
CCOC(=O)c1cccc(NC2=C(Cl)C(=O)c3nc(C)ccc3C2=O)c1 | 108% | 15.6% | 96.3% | 89.8% | 97.8% | 96.2% | 113% | 104% | 82% | 96.4% | 72.2% | 116% | 108% | 90.8% | 103% | 82% | 98.2% | 95.8% | 65.1% | 103%
CC1=C(C)C(=O)C(Nc2ccc3c(c2)OCO3)=C(Br)C1=O | 109% | 3.43% (active) | 112% | 69.4% | 105% | 96.7% | 96.8% | 106% | 94.3% | 105% | 101% | 109% | 74.3% | 93.8% | 103% | 86% | 90.2% | 87.4% | 77.2% | 110%
N#C/C(=N\Nc1ccc(F)cc1)C(=O)Nc1cc(-c2ccccc2)nn1-c1ccccc1 | 22.9% | 12.8% | -17% (active) | -6.26% (active) | -2.63% (active) | 14.5% | 2.07% (active) | 8.69% (active) | -13.5% (active) | 18.3% | 8.61% (active) | 8.84% (active) | -5.46% (active) | 5.24% (active) | 8.65% (active) | 7.13% (active) | -51.4% (active) | 4.43% (active) | 12.5% | 22.1%
CC(=C(c1ccc(OCCN(C)C)cc1)c1ccc(OCCN(C)C)cc1)c1ccc(Cl)cc1 | -73.6% (active) | -9.65% (active) | -79.9% (active) | -75.4% (active) | -86.6% (active) | -47.7% (active) | -78.1% (active) | -83% (active) | -69.6% (active) | -63.5% (active) | -79.7% (active) | -67.3% (active) | -20.2% (active) | -40.9% (active) | -60.6% (active) | -52.9% (active) | -95.9% (active) | -67.6% (active) | -92.8% (active) | -82.6% (active)
O=C(Nc1cc(C(F)(F)F)cc(C(F)(F)F)c1)Nc1ccc2oc(=O)ccc2c1 | 18.3% | 13.7% | -26.4% (active) | -9.24% (active) | 39.7% | 21.1% | 0.342% (active) | 21.4% | 1.17% (active) | 18.1% | 10.5% | 10.5% | 15.1% | 13.6% | 14.6% | 3.96% (active) | -90.6% (active) | 14% | -43.1% (active) | 34.8%
CCN(CC)CCOc1ccc(C(=C(C)Cc2ccc(OC)cc2)c2ccc(OCCN(CC)CC)cc2)cc1 | 74.5% | -4.16% (active) | -75.5% (active) | 55.4% | 41.9% | 70% | 52.8% | -45.9% (active) | 62.6% | -53.6% (active) | 7.13% (active) | -4.07% (active) | 76.5% | 74.4% | 9.54% (active) | 66.2% | 31.1% | -37.6% (active) | -80.7% (active) | -82% (active)
O=S(=O)(NCCCNc1nccc(-c2[nH]c(-c3ccccc3)nc2-c2ccc(F)c(O)c2)n1)c1ccccc1 | 113% | 60.6% | -4.84% (active) | 81.7% | 121% | 90.7% | 96.9% | 105% | 22.4% | 27.8% | 101% | 98.1% | 79.5% | 110% | 114% | 88.2% | 59.9% | 19.6% | 83.7% | 33.8%
